Bioassay records: PubChem, National Center for Advancing Translational Sciences (NCATS)
G9a block: qHTS Assay for Inhibitors of Histone Lysine Methyltransferase G9a. hit rate 8.8% among 350,000. G9a H3K9 monomethylation, AlphaScreen, 2 h. Potency, µM (top dose mostly 102 µM), most hits filed as inhibitors; further: nearly all actives have a fitted effect of over 75% in size
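Compounds were preincubated with 20 nM G9a for 15 min, after which biotinylated H3K9 peptide (500 nM) and SAM (20 uM) started a 2 h room-temperature reaction. Monomethylated product was quantified by antibody-based AlphaScreen chemiluminescence.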
BAZ2B block: qHTS Assay for Inhibitors of BAZ2B | hit rate 4.4% among 360,000 | AID 504333, 2011 | Bromodomain adjacent to zinc finger domain protein 2B (Homo sapiens), Q9UIF8 | Potency, µM (doses to about 114 µM), hits mostly inhibitors | AlphaScreen BAZ2B-H3K14Ac peptide displacement; further: nearly all actives have a fitted effect of over 60% in size
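Protein-peptide AlphaScreen: BAZ2B 50 nM, b-H3K14Ac 50 nM, 1x PBS pH 7.4 + 0.01% Tween-20. Preincubation 30 min RT; cpd 30 min RT (top 110 uM); beads 20 min RT, light-protected.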
PI5P4Ka inh: qHTS for Inhibitors of phosphatidylinositol 5-phosphate 4-kinase (PI5P4K); PI5P4Kalpha enzyme, ADP-Glo luminescence, 60 min; stronger effect = lower value; max response, %; hit rate 1.2% among 330,000; AID 652105, 2013; active means max response of -50% or lower; inconclusive means between -30% and -50%; inactive means -30% or higher; further: value at the top dose of about 77 µM
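Enzyme plus substrate dispensed, test compounds pinned in, then ATP (5 microM final) added. After 60 min at RT, ADP-Glo reagent 1 for 45 min and reagent 2 for 30 min preceded luminescence imaging.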
HP1b binding inh: HTS for Inhibitors of HP1-beta Chromodomain Interactions with Methylated Histone Tails; hit rate 0.56% among 390,000; AID 540317, 2011; AlphaScreen HP1-beta / biotin-H3K9me3 peptide binding; Chromobox protein homolog 1 (Homo sapiens), P83916; Potency, µM (series often up to 114 µM), most hits filed as inhibitors; further: nearly all actives have a fitted effect of over 70% in size
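AlphaScreen: HP1-beta (50 nM) preformed 30 min with biotin-H3(1-18)K9me3 peptide (50 nM) in PBS pH 7.4, 0.01% Tween-20. Compound added for 30 min at RT, then streptavidin donor/nickel chelate acceptor beads (10 ug/mL) for 30 min.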
JMJD2A Tudor: qHTS Assay for Inhibitors of JMJD2A-Tudor Domain. Lysine-specific demethylase 4A (Homo sapiens), O75164. hit rate 4.4% among 390,000. Potency, µM (titrated, usually from 114 µM), most hits filed as inhibitors. AlphaScreen JMJD2A-Tudor / H3K4me3 peptide binding; further: nearly all actives have a fitted effect of over 50% in size
PLK1 PBD inh: qHTS for Inhibitors of PLK1-PDB (polo-like kinase 1 - polo-box domain): Primary Screen. hit rate 2.8% among 360,000. AID 720504, 2013. Potency, µM, actives largely listed as inhibitors. Plk1 PBD binding of FITC phosphopeptide, fluorescence polarization; further: series mostly up to about 57 µM; nearly all actives have a fitted effect of over 65% in size
Each line names hits and unclear results; the compound was inactive in the other large screens; ! = not confirmed by another sample. The list is not random: actives were taken first. Their share in the collection is about 12%. Unless noted, the call rests on the fitted dose curve; in most records, active means well fitted curve in the direction sought with a large enough effect; inconclusive means small, poorly fitted or top-dose-only effect, or another doubt; inactive means no such curve, though single readings can be large; an effect the other way counts as inactive or inconclusive.

CC1=C(C(=O)Nc2cccc(C(F)(F)F)c2)C(c2ccccc2)n2ncnc2N1 (stereo not drawn)	none (no result: PI5P4Ka inh, PLK1 PBD inh)
O=S(=O)(CCSc1ccccn1)c1nc2ccccc2s1	G9a block inconclusive, PLK1 PBD inh 6.7µM (no result: PI5P4Ka inh)
CCc1ccc(C(=O)NNc2ccc(Cl)cc2)cc1	G9a block 10µM, BAZ2B block inconclusive
CCN(c1ccccc1)S(=O)(=O)c1ccc(C(=O)N(CCCN(C)C)c2nc3cc4c(cc3s2)OCO4)cc1	G9a block 39.8µM, HP1b binding inh inconclusive, JMJD2A Tudor 39.8µM
CN(C(=O)CSc1nc2ccc([N+](=O)[O-])cc2s1)C1CCS(=O)(=O)C1 (stereo not drawn)	PLK1 PBD inh inconclusive
COC(=O)N1CCC2(CCCN(C(=O)Nc3cccc(F)c3)C2)CC1	none (no result: BAZ2B block, PI5P4Ka inh, HP1b binding inh, JMJD2A Tudor, PLK1 PBD inh)
CC(=O)c1ccc(N2C(=O)C3C(C2=O)C(C(=O)c2ccc(Cl)cc2)N2CCCC32)cc1 (stereo not drawn)	G9a block inconclusive, BAZ2B block inconclusive, PI5P4Ka inh -53.7, PLK1 PBD inh 10.6µM
Nc1[nH]c(C(=O)c2ccccc2)c(-c2ccc(F)cc2)c1C(=O)NCc1ccccc1	none (no result: G9a block, BAZ2B block, HP1b binding inh, JMJD2A Tudor)
Cc1cc(=S)c2cccc(C)c2[nH]1	G9a block 56µM, PLK1 PBD inh inconclusive
Cc1nn(Cc2ccc(F)cc2)c(C)c1NC(=O)c1cc(-c2ccco2)on1	G9a block 56µM (no result: PI5P4Ka inh)
Cc1noc(C)c1COc1ccc(C(=O)OC(C)C(=O)Nc2ccc(N3CCOCC3)cc2)cc1 (stereo not drawn)	none
O=C1Nc2ccccc2/C1=C\C(=O)c1ccccc1	G9a block 25µM, JMJD2A Tudor inconclusive, PLK1 PBD inh 19µM
Nc1n[nH]c2cc(=O)n(-c3ccc(Cl)cc3)nc12	G9a block 45µM
Cc1ccc2cc(C(c3nnnn3C3CCCC3)N(Cc3ccco3)Cc3cccs3)c(=O)[nH]c2c1 (stereo not drawn)	G9a block 28µM
Cc1ccc(S(=O)(=O)NC(C)C(=O)NC2CC2)cc1 (stereo not drawn)	G9a block 79µM
COc1ccc(C2=CC(c3ccc(C)cc3)n3nnnc3N2)cc1 (stereo not drawn)	G9a block inconclusive (no result: PI5P4Ka inh)
NCCCCC(=O)O	none
Cc1ccc(O)c([C@H](CCN(C(C)C)C(C)C)c2ccccc2)c1	none
CC(C)c1ccc2c(c1)C1(NN=C(c3ccccc3)S1)C(=O)N2 (stereo not drawn)	G9a block 18µM, BAZ2B block 10µM, HP1b binding inh inconclusive, JMJD2A Tudor 71µM, PLK1 PBD inh inconclusive
CN(C)CCCNc1nc2cc(-c3cnn(C)c3)sc2c(=O)n1C	none (no result: G9a block, BAZ2B block, HP1b binding inh, JMJD2A Tudor)
CC(=O)Nc1ccc(S(=O)(=O)N(C)CC(=O)OCC(=O)NCc2ccco2)cc1	G9a block inconclusive
Cc1nn(C)c(C)c1S(=O)(=O)N(CC(=O)Nc1ccc(F)cc1F)c1ccc(C(C)C)cc1	none (no result: PI5P4Ka inh, PLK1 PBD inh)
O=C(CSc1nnc(CNc2ccc(F)cc2)n1CC1CCCO1)N1CCOCC1 (stereo not drawn)	none
O=C(NNc1ccccc1F)c1ccccc1	G9a block 28µM
CCOc1c(C)cc(-c2ncccc2O)cc1C	JMJD2A Tudor 89µM! (no result: PI5P4Ka inh)
O=C(/C=C/c1ccc(Cl)cc1Cl)c1ccc[nH]1	none
Cc1cc2c(s1)c(/C=N/O)c(C(=O)NCc1ccccc1F)n2C	none (no result: G9a block, BAZ2B block, PI5P4Ka inh, HP1b binding inh, PLK1 PBD inh)
CCCn1c(SCC(=O)C(C)(C)C)nc2ccccc21	G9a block 35µM
O=C(O)Cn1cc(CN2CCOCC2)c2ccccc21	G9a block inconclusive
CCOC(=O)c1sc(NC(=O)c2cc(-c3cccc(O)c3)on2)c(C(=O)OCC)c1C	none
COc1cccc(NC(=O)C2CCCN(c3nnc(-n4c(C)ccc4C)s3)C2)c1 (stereo not drawn)	none (no result: PI5P4Ka inh, PLK1 PBD inh)
CC(=O)c1cccc(S(=O)(=O)NCCCN2CCOCC2)c1	G9a block 1.4µM
CN(O)/C=C1\C(=O)Nc2ccccc21	G9a block 50µM
O=C(O)/C=C/C(=O)NNC(=O)c1ccc(Cl)cc1Cl	G9a block inconclusive, BAZ2B block inconclusive, PLK1 PBD inh 24µM
CCn1nc(C)c(CN2CCc3c([nH]c4ccccc34)C2c2ccc(F)c(OC)c2)c1C (stereo not drawn)	G9a block 50µM, BAZ2B block inconclusive, JMJD2A Tudor inconclusive
O=C1CCCC2=C1C(c1ccc(Cl)cc1)C1C(=O)c3ccccc3C1=N2 (stereo not drawn)	G9a block inconclusive, BAZ2B block inconclusive, JMJD2A Tudor inconclusive (no result: PI5P4Ka inh)
CCOc1ccc(NC(=O)NCc2cccnc2)cc1	G9a block inconclusive, PLK1 PBD inh 27µM
Cc1ccc(-c2cnc(C(O)c3ccc(Cl)c(Cl)c3)[nH]2)cc1 (stereo not drawn)	none (no result: G9a block, BAZ2B block, HP1b binding inh, JMJD2A Tudor)
CCc1cc(C(=O)N2CCc3c([nH]c4ccccc34)C2c2ccc(OC)cc2F)no1 (stereo not drawn)	HP1b binding inh inconclusive, PLK1 PBD inh 23.8µM
O=C(COC(=O)c1cc(-c2cccs2)nc2ccccc12)c1ccc(Br)cc1	none (no result: PI5P4Ka inh, PLK1 PBD inh)
CCN1c2ccccc2N(C)C1(C)c1ccccc1 (stereo not drawn)	G9a block 2.51µM, BAZ2B block 28.2µM, HP1b binding inh 31.6µM, JMJD2A Tudor 8.91µM, PLK1 PBD inh 1.68µM
Cc1ccc(N/N=C/c2c(C)c(C#N)c(=O)n(C)c2O)cc1C	G9a block 0.79µM, BAZ2B block 56µM, PI5P4Ka inh -54, JMJD2A Tudor 11µM, PLK1 PBD inh 24µM
CC(=O)N1c2ccc(S(=O)(=O)N3CCCCCC3)cc2CC1C(=O)NCc1cccc(C)c1 (stereo not drawn)	none (no result: PI5P4Ka inh, PLK1 PBD inh)
Cc1ccc(-c2nnn(CC(=O)N(Cc3cccs3)C(C(=O)NC(C)(C)C)c3ccc(C)o3)n2)o1 (stereo not drawn)	G9a block inconclusive (no result: PI5P4Ka inh)
CC(=NOC(=O)c1ccc(I)cc1)c1nccs1	none (no result: G9a block, BAZ2B block, HP1b binding inh, JMJD2A Tudor)
CCOC(=S)SCc1cn2cccc(C)c2n1	G9a block 31.6µM
COCCCN1C(=O)c2ccc(C(=O)N3CCN(c4ccc(OC)cc4)CC3)cc2C1=O	none
CCOc1ccc2nc(SCC3CC3(Cl)Cl)[nH]c2c1 (stereo not drawn)	G9a block 45µM
O=C(NNc1ccc(F)cc1F)C1CCC1	G9a block 18µM
Cc1ccc(CN2C(=O)C(=O)c3cc(Br)cc(C)c32)cc1	G9a block 11.2µM, BAZ2B block 12.6µM, HP1b binding inh 12.6µM, JMJD2A Tudor 25.1µM (no result: PI5P4Ka inh, PLK1 PBD inh)
Cc1cc(=O)[nH]c(SCC(=O)c2ccccc2)c1C#N	G9a block inconclusive
Cc1cccc(NC(=O)C2CCN(c3nnc(C)c4c(C)n(-c5ccccc5)nc34)CC2)c1C	none (no result: PI5P4Ka inh, PLK1 PBD inh)
